Rows were chosen to be rich in hits. Some 7.2% of all compounds tested hit in one or more screens of this group.
3T3 cytotox: NIH 3T3 cell cytotoxicity. NIH 3T3 viability, CellTiter-Glo ATP luminescence, 48-72 h. Potency, µM (top dose mostly 96.7 µM), for inactives: at the top dose activity change, negative = cytotoxicity, most hits filed as inhibitors. hit rate 4.3% among 94,000. AID 1345082; note: nearly all actives have a fitted effect of over 55% in size
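First NIH 3T3 cells are plated at 400 cells/well; next compound is pinned in; then plates incubate 48 or 72 hr at 37 °C; finally CellTiter-Glo is added and luminescence read after 10 min.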
SNCA expr inhib: reduces expression of the alpha-synuclein gene; HEK-293 SNCA-luciferase knock-in, luminescence, 24 h; hit rate 0.17% among 140,000; Potency, µM (series often up to 57.2 µM), for the others: at the highest dose activity change, negative = inhibition, hits mostly inhibitors;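 note: plate controls were DMSO cells for no effect and cell-free wells for full effect; nearly all actives have a fitted effect of over 45% in size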
SNCA viab count: cell viability loss counter-screen | Potency, µM (doses to about 57.1 µM), for inactives: top-dose activity change, negative = cytotoxicity, actives largely listed as cytotoxic | HEK-293-SNCA-luc viability, GF-AFC fluorescence, 24 h | hit rate 0.12% among 150,000;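 note: 0% = DMSO-treated cells and -100% = medium-only wells without cells; nearly all actives have a fitted effect of over 30% in size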
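Cytotoxicity counterscreen: after 24 h compound treatment of genome-edited SNCA-luciferase HEK-293 cells, live-cell protease substrate GF-AFC read by fluorescence after 30 min; activity scaled between DMSO (0%) and medium-only (-100%), curves Hill-fitted.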
NPR1 antag: antagonists of human natriuretic peptide receptor Npr1. P16066. HEK293 hNpr1 GloSensor cGMP, ANP-stimulated luminescence. Potency, µM (titrated, usually from 46.3 µM), inactives show at the highest dose activity change, negative = inhibition, most hits filed as inhibitors. hit rate 1.6% among 76,000; calls by dose curve; note: nearly all actives have a fitted effect of over 60% in size
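HEK293 cells stably expressing human Npr1 and cGMP GloSensor pGS-40F, loaded 2 h with 2% GloSensor reagent, given compound 30 min at room temperature. Luminescence read before and 20 min after 0.1 nM hNppA.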
HEK cytotox: cytotoxic compounds in HEK 293 cells. HEK 293 viability, ATP luminescence (CellTiter-Glo), 48-72 h. Potency, µM (top dose mostly 115 µM), without a hit: top-dose activity change, negative = cytotoxicity, hits mostly inhibitors. hit rate 6.6% among 94,000. AID 1345083; note: nearly all actives have a fitted effect of over 60% in size
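HEK 293 cells seeded at 250 cells/well were exposed to compound for 48 or 72 hr at 37 degree Celsius. Viability taken as ATP content by CellTiter-Glo luminescence.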
FLuc inh: blocks purified firefly luciferase enzyme activity. P08659. purified P. pyralis luciferase, luminescence, biochemical. Potency, µM (highest dose often 115 µM), usual class: inhibitors. hit rate 2.5% among 76,000. AID 1347043; note: nearly all actives have a fitted effect of over 65% in size
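Purified P. pyralis luciferase (10nM final) in 50mM Tris acetate pH 7.5, 10mM Mg acetate, 0.01% Tween-20, 0.05% BSA with 10uM D-luciferin and 10uM ATP. Compounds titrated qHTS. Luminescence imaged on CCD.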
* = called active by the depositor; i = inactive; ? = inconclusive; · = not tested or not shown; [ ] = remark or other dose. Unless noted, calls come from the whole dose curve; as a rule, active = well fitted curve in the direction sought with a large enough effect; inconclusive = small, poorly fitted or top-dose-only effect, or another doubt; inactive = no such curve, though single readings can be large; an effect the other way counts as inactive or inconclusive. Unless noted, % is set by controls: 0 for no effect and ±100 for the full control effect; potency is the fitted concentration of half-maximal effect.

SMILES	3T3 cytotox	SNCA expr inhib	SNCA viab count	NPR1 antag	HEK cytotox	FLuc inh
COc1ccc(C(=O)NC(C(=O)NC2CC2)C2CCN(C(C)=O)CC2)cc1 (configuration not stated)	1%	5%	-2%	4%	?	i
CN(CC(=O)N1CCC(C)(c2noc(C3CC3)n2)CC1)S(=O)(=O)c1ccc2c(c1)oc(=O)n2C	-21%	8%	10%	18%	-14%	i
COc1ccc(Nc2ccnc(N3CCN(C(=O)c4ccc(F)cc4)CC3)n2)cc1	13µM*	-4%	-4%	·	22µM*	·
c1ccc(CN2CC[C@H](c3nnc(-c4ccncc4)o3)C2)cc1	3%[138 µM]	-3%[87.6 µM]	1%[87.6 µM]	5%[70.6 µM]	-6%[172 µM]	i
C[C@H]1CCCN1C(=O)c1nnc(CNCCCn2ccnc2)n1-c1ccccc1	?	-4%[87.6 µM]	2%[87.6 µM]	-2%[70.6 µM]	i	i
COc1ccc(Nc2ccc3c(n2)CN(Cc2nc4ccccc4s2)C(=O)CO3)cn1	?	4%[87.6 µM]	?	?	50µM*	?
O=C1CC2(CCN(Cc3cccc4ccccc34)CC2)Oc2ccccc21	?	-16%	-11%	-14%	35µM*	i
O=C(CCc1nc2ccc(Cl)cc2[nH]1)NCCc1noc(-c2cccnc2)n1	-14%	-11%	-17%[12.5 µM]	3%	-9%	i
Cc1ccc(C2NC(=O)N(CC(=O)Nc3ccc(C(F)(F)F)cc3)C3=C2C(=O)OC3)cc1 (configuration not stated)	32µM*	-35%	-9%	?	25µM*	i
CC(C)n1c(C2CCN(C(=O)CCc3nc4ccccc4s3)CC2)nn(C)c1=O	-15%	-3%	5%	-9%	-11%	i
COc1ccc(-c2nc(-c3c(C)noc3C)cc3c2cc(C)n3CCN(C)C)cc1OC	?	-18%[87.6 µM]	-21%[87.6 µM]	-16%[70.6 µM]	89µM*	i
O=C(CC1CCCC1)Nc1cnc(-c2cccnc2)nc1	-6%	124%	-5%	-14%	2%	?
Cc1nc2cnc(OCc3ccccc3)nc2n(C)c1=O	·	40%	1%	·	·	·
Cc1ccsc1CN1CCCC(c2nc(-c3cccnc3)no2)CCNC(=O)CC1 (configuration not stated)	?	13%	-7%	-2%	?	i
C[S+](=O)([O-])c1ccc(-c2nnc3ccc(C(=O)NCc4ccc(F)cc4)cn23)cc1	-19%	-18%	15%	·	-2%	·
O=C(NC1CCN(c2ccc3nnc(C4CC4)n3n2)C1)c1ccccc1F (configuration not stated)	-23%	·	·	·	?	·
COc1ccc(F)cc1-c1ccc(CN2CCC(NC(=O)c3cccc(Cl)c3)C2)cc1 (configuration not stated)	22µM*	·	·	·	22µM*	·
O=C(c1ccc2nc[nH]c2c1)N1CCCN(c2cc(-c3ccc(Br)cc3)[nH]n2)CC1	-25%	?	1%	-17%	?	i
O=C(O)CCn1ncc2cc(OCC3CCN(C(=O)Oc4ccccc4)CC3)ccc21	28µM*	17%[87.6 µM]	4%[87.6 µM]	·	-3%[172 µM]	i
CCC1(CC)CN(C(=O)C2CCC(=O)N(Cc3ccccn3)C2)CCO1 (configuration not stated)	-12%	6%	7%	-3%	-7%	i
O=C1COc2ccc(OCc3ccccc3)nc2CN1Cc1ccccc1F	100µM*	-10%[87.6 µM]	0%[87.6 µM]	?	?	i
Cc1noc(C)c1Cn1cc2c3c(cccc31)[C@H](CC(C)C)N[C@H](C(=O)NCc1ccco1)C2	20µM*	?	-15%	-18%	?	i
COc1ccc(Cn2c(C3CCN(C(=O)C(C)c4ccccc4)CC3)n[nH]c2=O)cc1 (configuration not stated)	0%	-3%	3%	7%	3%	i
Cc1nn2c(c1-c1ccccc1C(C)C)N(C(=O)COc1ccccc1C(N)=O)CCC2	?	-16%[87.6 µM]	-1%[87.6 µM]	-10%[70.6 µM]	71µM*	i
O=C(C1CCCN(Cc2cccc(-c3cccs3)c2)C1)N1CCC(c2ccccc2)CC1 (configuration not stated)	40µM*	·	·	·	45µM*	·
SMILES	3T3 cytotox	SNCA expr inhib	SNCA viab count	NPR1 antag	HEK cytotox	FLuc inh
COc1ccc(C2Cn3nnc(C(=O)N4CCC(C(=O)NC5CCCCCC5)CC4)c3CO2)cc1 (configuration not stated)	-26%	5%	1%	-14%	-16%	i
O=C(Cc1ccccn1)NCCNC(=O)c1ccc(-c2cncnc2)cc1	?	·	·	·	89µM*	·
O=C(C1CCCC1)N1CC2(CCN(C3CCCCC3)C2)Cc2ccccc21 (configuration not stated)	?	-24%	?	·	45µM*	·
COc1ccc(Nc2cnc3ccc(-c4ccc(F)cc4)nn23)cn1	35µM*	-13%[87.6 µM]	-1%[87.6 µM]	3%[70.6 µM]	50µM*	i
O=C(NCC(F)F)c1cc(-c2cccc(C(F)(F)F)c2)c2cccn2n1	?	-26%	-3%	·	35µM*	·
CO[C@H]1C=CC=C(C)C(=O)NC2=CC(=O)C(NCCN(C)C)=C(C[C@@H](C)C[C@H](OC)[C@@H](O)[C@@H](C)C=C(C)[C@@H]1OC(N)=O)C2=O	·	0.054µM*	?	·	·	·
COc1ccccc1-c1cccc(CN2CCCC(C(=O)NCc3ccccc3)C2)c1 (configuration not stated)	?	-5%	-22%	·	11µM*	·
CCOc1ccc2c(n1)CCN(C(=O)Nc1ccc(C)c(C)c1)C2	?	161%	7%[12.5 µM]	-10%	?	28µM*
O=C(c1ccc(-c2cncnc2)cc1)N1CCC(C(=O)N2CCOCC2)CC1	-11%	-8%	?	·	1%	·
COc1ccc(Cc2nnc3ccc(C(=O)NCc4ccc(F)cc4)cn23)cc1	?	13%	9%	·	-24%	·
COc1ccc(CN2Cc3[nH]cnc3C[C@H]2C(=O)N(C)Cc2ccccc2)c2ccccc12	?	-22%	?	-26%	40µM*	i
CC(C)[C@@](C)(O)[C@@H]1CN(c2nc(-c3[nH]nc4ncccc34)c(F)cc2Cl)CCN1	·	·	30µM*	·	·	·
COc1ccc(-c2ccc(-c3nc(CC(C)C)no3)cn2)c2cccnc12	?	-15%	-17%	?	25µM*	i
COc1ccc(-c2nc3ccc(-c4ccc5c(c4)OCO5)cc3o2)c(OC)c1OC	?	72%	0%	-7%	?	13µM*

Screening results (PubChem BioAssay)
